This passage reports Potency, outcome and activation results from PubChem BioAssay (NCATS).

The structures appear in SMILES notation. Values joined by “and” are separate entries in the source; they are usually repeats but may differ in a detail not shown here. Equal entries are not always repeated. Records with an inconclusive call do not appear. Active and inactive are the calls of the source. Unless noted, the call rests on the fitted dose curve; in most records, active means well fitted curve in the direction sought with a large enough effect; inconclusive means small, poorly fitted or top-dose-only effect, or another doubt; inactive means no such curve, though single readings can be large; an effect the other way counts as inactive or inconclusive.

Experiment [1] is described as follows: Cellular Toxicity (caspase-3) Renal Proximal Tubule (AID 667).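 Further: cells exposed to compound for 16 hours at 37 °C before detection; 0% = DMSO basal and 100% = 10 µM staurosporine.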 As to conditions: Potency: caspase-3 activation. The gist of the method:
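AC50 derived by standard Hill fit of concentration-response data, normalized between DMSO basal and 10 uM staurosporine as 100% stimulation. Cells: primary rat kidney proximal tubule, 16 h treatment at 37 °C.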

Experiment [2] has as its target Guanine nucleotide-binding protein G(i) subunit alpha-1 (Homo sapiens) (UniProt P63096). Kind of experiment: qHTS Assay for Inhibitors of RGS12 GoLoco Motif Activity (Green Fluorophore) (AID 879).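 Further: 0% = labeled peptide with Gαi1 and full inhibition = labeled peptide alone without protein; negative values mean loss of peptide binding seen as reduced polarization.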 An outline of the steps:
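Fluorescence polarization assay: 50 nM Gαi1 with 10 nM FITC-labeled RGS12 GoLoco peptide in 10 mM Tris pH 7.5, 150 mM NaCl, 0.1 mM GDP, 0.05% NP40, 10 min at room temperature with compound.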
In general terms: Quantitative high-throughput screening tests each substance at several concentrations.

For experiment [3], the target named is Cytochrome P450 2C9 (Homo sapiens) (UniProt P11712). The experiment is described as follows: qHTS Assay for Inhibitors and Substrates of Cytochrome P450 2C9 (AID 883). Further: nearly all actives have a fitted effect of over 60% in size. Further: potency means the concentration at half of the fitted maximal effect. An outline of the steps:
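10nM CYP2C9 + 100uM Luciferin-H (=KM), 25mM KPO4; cpd 10 min 37C; NADPH regen, 60 min 37C; stop/detect with P450 Glo-Buffer 20 min; luminescence. Norm. to 57uM sulphaphenazole as full inhibition.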

In experiment [4] the target is Cytochrome P450 3A4 (Homo sapiens) (UniProt P08684). The experiment is described as follows: qHTS Assay for Inhibitors and Substrates of Cytochrome P450 3A4 (AID 884). Further: series mostly up to about 57 µM; on the % scale 0 is the no-effect control and ±100 the full control effect; nearly all actives have a fitted effect of over 50% in size. An outline of the steps: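 20 nM human CYP3A4 with 25 uM Luciferin-PPXE (at KM) in 200 mM KPO4, preincubated 10 min with compound; NADPH regeneration started a 60 min RT reaction. Luciferin detected by luminescence, normalized to 57 uM ketoconazole as full inhibition.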

For experiment [5], the target named is Cytochrome P450 2D6 (Homo sapiens) (UniProt P10635). The experiment is described as follows: qHTS Assay for Inhibitors and Substrates of Cytochrome P450 2D6 (AID 891). Further: nearly all actives have a fitted effect of over 60% in size. Further: potency means the concentration at half of the fitted maximal effect. The gist of the method: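 Human CYP2D6 (5 nM) with 30 uM Luciferin-ME EGE (at Km) in 100 mM KPO4, compound preincubated 10 min, then NADPH regeneration system for 60 min at room temperature. Luciferin read by luminescence; normalized to 1.43 uM quinidine.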

The nature of experiment [6]: qHTS Assay for Identification of Small Molecule Antagonists for NFkB Signaling Pathway (AID 895; active means well fitted inhibition curve with a large enough effect in the signal ratio, with a control signal flat, not every such curve was filed as active; the % refers to the signal ratio; further: on the % scale 0 is the no-effect control and ±100 the full control effect). The gist of the method:
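ME-180 NFkB-bla cells (beta-lactamase under NFkB response element), plated overnight, treated with compound then 10 pM TNF alpha (about EC50) for 5 hrs at 37 C. LiveBLAzer FRET read at 460/530 nm emission, 405 nm excitation.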

For experiment [7], the target named is Cytochrome P450 2C19 (Homo sapiens) (UniProt P33261). Kind of experiment: qHTS Assay for Inhibitors and Substrates of Cytochrome P450 2C19 (AID 899). Further: nearly all actives have a fitted effect of over 60% in size. Further: potency means the concentration at half of the fitted maximal effect. An outline of the steps: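 Luminescent read-out of luciferin formed from Luciferin-H EGE (10uM, equal to KM). Enzyme 5nM in 50mM KPO4; compound added, 10 min at 37C, then NADPH regenerating system for 60 min at 37C. Full inhibition defined by 57uM ketoconazole.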

A short description of experiment [8]: qHTS Assay for Identification of Small Molecule Agonists for Thrombopoietin (TPO) Signaling Pathway (AID 917). Further: on the % scale 0 is the no-effect control and ±100 the full control effect. An outline of the steps: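 Luminescence from a Glycoprotein IIb promoter–driven luciferase reporter served as read-out in murine Ba/F3 cells carrying the human TPO receptor. Cells, deprived of IL-3 overnight, received compounds with 26 pM TPO and were incubated 24 hrs at 37 C.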

Experiment [9] is described as follows: Cell Viability - LYMP2-001 (AID 921).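 Further: series mostly up to about 92 µM; cells exposed to compound for 24 h at 37 °C; 0% = DMSO only and full inhibition = tetraoctylammonium bromide control wells; nearly all actives have a fitted effect of over 70% in size.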 The gist of the method:
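Steps: seed 2500 lymphoblastoid cells/well; 5 hr, 37 C; add compound; 24 hr, 37 C; CellTiter-Glo reagent, 30 min room temperature; read luminescence. Concentration-response modeled by Hill equation for AC50.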

The target in experiment [10] is Muscarinic acetylcholine receptor M1 (Rattus norvegicus) (UniProt P08482). Kind of experiment: qHTS Assay for Antagonists of Acetylcholine Muscarinic M1 Receptor: Kinetic Measurement of Intracellular Calcium Response (AID 943).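 Further: Fluo-4 calcium signal as peak divided by basal fluorescence over 4 min; series mostly up to about 35 µM; nearly all actives have a fitted effect of over 75% in size.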 The gist of the method: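 Rat M1-CHO cells, 2000/well, overnight → Fluo-4 no-wash dye with probenecid, 1 h 37C → compound 10 min, room temp → basal read 6 s → carbachol EC80 (100 nM) → 4 min kinetic read; peak/basal.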

For experiment [11], the target named is Pyruvate kinase (Leishmania mexicana) (UniProt Q27686). The experiment is described as follows: qHTS Validation Assay for Inhibitors of Leishmania Mexicana Pyruvate Kinase (AID 945). Further: potency means the concentration at half of the fitted maximal effect. The gist of the method:
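An endpoint luciferase assay: 0.2 nM LmPYK E451W turns over 0.5 mM PEP with 0.1 mM ADP for 1 h at room temperature, pH 7.2, before PKLight addition. Values are normalized to DMSO-only wells.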

Experiment [12] can be described thus: MultiTox-Fluor Cytotoxicity Assay - LYMP1-001 - Dead Cells (AID 946). Further: potency means the concentration at half of the fitted maximal effect. The gist of the method: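 Cytotoxicity as increased dead-cell protease fluorescence (bis-AAF-R110, 485/520 nm), read 60 min after MultiTox-Fluor reagent. Human lymphoblastoid line exposed 16 h; Hill-fitted AC50, with DMSO as 0% and 15 uM tetraoctylammonium bromide as 100%.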
A short description of experiment [13]: MultiTox-Fluor Cytotoxicity Assay - LYMP1-001 - Live Cells (AID 947).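 Further: 0% = DMSO only and full inhibition = tetraoctylammonium bromide control.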
Experiment [14] addresses Cytochrome P450 3A4 (Homo sapiens) (UniProt P08684). The experiment is described as follows: qHTS Assay for Activators of Cytochrome P450 3A4 (AID 885). Further: nearly all actives have a fitted effect of over 65% in size. The gist of the method: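 Signal was normalized against complete inhibition by 57 uM ketoconazole. The reaction used 20nM CYP3A4 with 25uM Luciferin-PPXE, 10-min compound preincubation and a 60-min NADPH-supported step at RT.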

Experiment [15] can be described thus: Confirmation and Secondary Assay for Modulators of Hemoglobin Beta Chain Splicing at IVS2 654 locus (AID 910).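 Further: HeLa cells stably carrying EGFP split by mutant beta-globin IVS2-654 intron; % of control where 0% means no effect.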 An outline of the steps: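 HeLa cells stably expressing EGFP interrupted by β-globin IVS2-654 intron, seeded overnight in Opti-MEM/2% FCS, then treated 2 days at 37 °C. Restored splicing read as total peak GFP intensity per well by laser scanning cytometry (488 nm excitation, 500–520 nm emission); 500 nM antisense PNA as control.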

The nature of experiment [16]: Confirmation and Secondary Assay for Modulators of Hemoglobin Beta Chain Splicing at IVS2 705 locus (AID 930).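 Further: HeLa cells stably expressing the EGFP-705 splicing reporter; GFP fluorescence per well restored by corrected splicing of the IVS2-705 intron in EGFP; series mostly up to about 46 µM; % of control where 0% means no effect.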 An outline of the steps: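 Per-well GFP, captured at 1 x 8 µm resolution with 488 nm excitation, served as the read-out for HeLa EGFP-705 cells incubated 2 days with test compound versus DMSO.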
Experiment [17] has as its target Muscarinic acetylcholine receptor M1 (Rattus norvegicus) (UniProt P08482). The experiment is described as follows: qHTS Assay for Antagonists of Acetylcholine Muscarinic M1 Receptor: Measurement of IP-One Response (AID 944). Further: nearly all actives have a fitted effect of over 75% in size. The gist of the method:
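M1-CHO (rat), 2000 cells/well, overnight recovery; cpd 10 min; carbachol EC80 (200 nM), 30 min, HEPES buffer + 50 mM LiCl pH 7.4; IP-One HTRF, Ex 337, Em 620/665 nm.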

Experiment [18] in a line: qHTS Assay for Identification of Small Molecule Agonists for Hypoxia Response Element Signaling Pathway (AID 914; active means well fitted activation curve with a large enough effect in the signal ratio, with a control signal flat, not every such curve was filed as active; the % refers to the signal ratio; further: % of control where 0% means no effect). As to conditions: ME-180 (cervical carcinoma) HRE-bla reporter, beta-lactamase ratio, CoCl2, 17 h; stronger effect = higher value. The gist of the method: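 In Opti-MEM containing 0.5% dialyzed FBS and 10 mM HEPES, ME-180 HRE-bla cells received a compound titration and EC50 CoCl2. They were incubated 17 hours, then CCF4-loaded 2.5 hours at room temperature before ratio reading.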

A short description of experiment [19]: qHTS Assay for Identification of Small Molecule Agonists for NFkB Signaling Pathway (AID 928; calls by dose curve). As to conditions: NFkB beta-lactamase reporter cells, blue/green ratio. The gist of the method:
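ME-180 NFkB-bla cells carry a beta-lactamase reporter under an NFkB response element. Compound plus 10 pM TNF alpha (final) was applied for 5 hrs at 37 C. After 2 hrs with LiveBLAzer substrate, 460/530 nm emission was read at 405 nm excitation.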

Cytochrome P450 2C19 (Homo sapiens), sequence (P33261 whole entry, looked up): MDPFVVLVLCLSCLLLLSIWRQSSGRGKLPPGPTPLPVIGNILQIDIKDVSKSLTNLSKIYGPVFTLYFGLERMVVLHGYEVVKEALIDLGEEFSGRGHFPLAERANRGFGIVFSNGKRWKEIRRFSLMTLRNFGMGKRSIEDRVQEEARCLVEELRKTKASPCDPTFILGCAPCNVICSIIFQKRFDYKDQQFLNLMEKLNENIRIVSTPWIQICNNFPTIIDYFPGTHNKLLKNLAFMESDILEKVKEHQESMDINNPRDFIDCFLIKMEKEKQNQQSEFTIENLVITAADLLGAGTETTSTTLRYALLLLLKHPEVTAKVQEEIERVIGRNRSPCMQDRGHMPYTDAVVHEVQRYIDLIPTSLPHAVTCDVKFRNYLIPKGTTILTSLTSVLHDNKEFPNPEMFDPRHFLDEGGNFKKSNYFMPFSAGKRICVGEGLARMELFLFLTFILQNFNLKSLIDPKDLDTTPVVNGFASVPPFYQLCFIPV
Pyruvate kinase (Leishmania mexicana), sequence (Q27686 2-499 E452W): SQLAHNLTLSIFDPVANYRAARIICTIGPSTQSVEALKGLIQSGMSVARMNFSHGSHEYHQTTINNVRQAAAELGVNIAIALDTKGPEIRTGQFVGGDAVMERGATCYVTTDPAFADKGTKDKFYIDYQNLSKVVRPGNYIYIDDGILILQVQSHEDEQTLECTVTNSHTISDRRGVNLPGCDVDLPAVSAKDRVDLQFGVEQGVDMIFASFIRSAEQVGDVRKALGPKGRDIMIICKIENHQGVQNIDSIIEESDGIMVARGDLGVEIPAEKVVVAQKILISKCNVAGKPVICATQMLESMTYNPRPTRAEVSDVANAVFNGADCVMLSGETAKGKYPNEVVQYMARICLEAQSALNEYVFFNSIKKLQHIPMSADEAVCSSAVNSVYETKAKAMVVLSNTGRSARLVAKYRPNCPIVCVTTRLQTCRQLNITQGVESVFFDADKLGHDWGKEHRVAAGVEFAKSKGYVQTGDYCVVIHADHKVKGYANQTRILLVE
Muscarinic acetylcholine receptor M1 (Rattus norvegicus), sequence (P08482 whole entry, looked up): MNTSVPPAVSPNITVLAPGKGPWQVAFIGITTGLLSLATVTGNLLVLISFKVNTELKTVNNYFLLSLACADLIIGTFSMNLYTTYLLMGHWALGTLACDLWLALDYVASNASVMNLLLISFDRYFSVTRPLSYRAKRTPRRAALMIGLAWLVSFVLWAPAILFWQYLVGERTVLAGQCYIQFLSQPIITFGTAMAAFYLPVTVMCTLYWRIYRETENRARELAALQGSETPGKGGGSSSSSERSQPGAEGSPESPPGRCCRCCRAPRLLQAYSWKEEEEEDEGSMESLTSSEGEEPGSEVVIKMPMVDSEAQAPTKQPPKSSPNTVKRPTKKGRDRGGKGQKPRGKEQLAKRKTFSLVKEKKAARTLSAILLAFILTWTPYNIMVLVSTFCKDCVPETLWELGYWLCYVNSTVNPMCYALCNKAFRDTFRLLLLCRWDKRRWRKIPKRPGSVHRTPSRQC
Cytochrome P450 2C9 (Homo sapiens), sequence (P11712 whole entry, looked up): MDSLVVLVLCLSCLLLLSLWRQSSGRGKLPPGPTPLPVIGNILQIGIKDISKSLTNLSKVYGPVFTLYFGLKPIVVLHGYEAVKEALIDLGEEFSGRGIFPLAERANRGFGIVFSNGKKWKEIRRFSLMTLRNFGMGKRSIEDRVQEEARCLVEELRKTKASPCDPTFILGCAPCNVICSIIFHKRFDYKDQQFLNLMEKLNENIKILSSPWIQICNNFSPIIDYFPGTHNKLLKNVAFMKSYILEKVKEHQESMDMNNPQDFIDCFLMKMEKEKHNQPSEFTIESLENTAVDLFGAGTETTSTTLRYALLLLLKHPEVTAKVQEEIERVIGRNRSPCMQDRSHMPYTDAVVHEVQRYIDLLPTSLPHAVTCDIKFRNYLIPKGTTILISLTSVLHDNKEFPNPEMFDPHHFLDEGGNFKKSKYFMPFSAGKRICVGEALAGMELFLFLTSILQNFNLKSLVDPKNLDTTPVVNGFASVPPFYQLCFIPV
Guanine nucleotide-binding protein G(i) subunit alpha-1 (Homo sapiens), sequence (P63096 whole entry, looked up): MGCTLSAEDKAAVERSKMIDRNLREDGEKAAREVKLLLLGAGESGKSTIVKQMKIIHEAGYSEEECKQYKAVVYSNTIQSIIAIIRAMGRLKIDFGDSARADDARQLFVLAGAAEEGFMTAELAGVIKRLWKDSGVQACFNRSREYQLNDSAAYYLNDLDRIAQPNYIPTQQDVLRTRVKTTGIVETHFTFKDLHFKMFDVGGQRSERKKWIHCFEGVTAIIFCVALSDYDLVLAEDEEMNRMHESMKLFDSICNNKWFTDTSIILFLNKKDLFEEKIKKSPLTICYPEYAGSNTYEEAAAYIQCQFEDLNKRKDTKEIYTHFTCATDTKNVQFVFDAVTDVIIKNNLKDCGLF
Cytochrome P450 2D6 (Homo sapiens), sequence (P10635 whole entry, looked up): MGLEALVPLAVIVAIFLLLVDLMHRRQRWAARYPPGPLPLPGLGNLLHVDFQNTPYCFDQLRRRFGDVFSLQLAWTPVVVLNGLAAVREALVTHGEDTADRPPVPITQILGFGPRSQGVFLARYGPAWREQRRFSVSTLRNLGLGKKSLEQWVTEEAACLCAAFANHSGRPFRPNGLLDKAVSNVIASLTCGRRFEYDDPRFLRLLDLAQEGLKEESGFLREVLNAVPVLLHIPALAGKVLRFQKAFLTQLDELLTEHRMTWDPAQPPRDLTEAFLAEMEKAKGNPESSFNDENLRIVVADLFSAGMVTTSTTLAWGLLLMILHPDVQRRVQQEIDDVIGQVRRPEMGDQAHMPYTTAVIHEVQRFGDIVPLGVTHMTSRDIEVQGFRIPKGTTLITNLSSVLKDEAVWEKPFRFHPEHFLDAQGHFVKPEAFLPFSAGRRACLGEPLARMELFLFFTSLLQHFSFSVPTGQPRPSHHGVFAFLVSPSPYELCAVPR
Cytochrome P450 3A4 (Homo sapiens), sequence (P08684 whole entry, looked up): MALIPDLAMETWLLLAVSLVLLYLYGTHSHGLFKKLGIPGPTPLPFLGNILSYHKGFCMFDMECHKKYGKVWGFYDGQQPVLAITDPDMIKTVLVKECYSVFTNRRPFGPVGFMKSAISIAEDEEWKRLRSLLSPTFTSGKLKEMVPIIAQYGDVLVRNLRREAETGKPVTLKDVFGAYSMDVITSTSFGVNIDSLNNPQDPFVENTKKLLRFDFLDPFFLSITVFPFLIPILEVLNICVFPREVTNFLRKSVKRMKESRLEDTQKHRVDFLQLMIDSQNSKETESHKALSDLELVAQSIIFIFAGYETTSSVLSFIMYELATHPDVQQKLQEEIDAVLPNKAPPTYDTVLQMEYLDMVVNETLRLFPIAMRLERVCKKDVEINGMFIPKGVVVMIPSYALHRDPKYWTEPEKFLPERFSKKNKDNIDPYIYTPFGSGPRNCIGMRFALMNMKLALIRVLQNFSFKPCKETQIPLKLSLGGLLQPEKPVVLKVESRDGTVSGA

Turning to `CC(=O)c1ccc(S(=O)(=O)NC(=O)NC2CCCCC2)cc1`, the Potency entry in experiment [1], in experiment [3], in experiment [4], in experiment [5], in [6] and in [7] was “inactive” in each case. Besides, the Potency result in [8], in [9], in [11] and in [12] was “inactive” each time. For the same compound, the compound was classed as inactive in experiment [2], in experiment [10] and in [13].
As to `O=C(O)c1cc(O)c2c(c1)C(=O)c1cccc(O)c1C2=O`, the Potency entry in [1], in experiment [4], in experiment [9] and in experiment [12] was “inactive” each time. The outcome in [14] and in experiment [13] was inactive.
As for `CC(=O)CCCCn1c(=O)c2c(ncn2C)n(C)c1=O`, the compound was classed as inactive in [2], in experiment [15], in [16] and in [17]. The Potency result in experiment [3], in experiment [4], in experiment [5], in [7], in experiment [8] and in experiment [11] was “inactive” each time.
Regarding `O=c1cc(-c2ccc(O)cc2)oc2cc(O)cc(O)c12`, the Potency entry in experiment [1], in experiment [3] and in experiment [9] was “inactive” throughout. Besides, the call in experiment [14], in experiment [15], in experiment [10] and in [17] was inactive. Further, the results for the Potency in [7], in experiment [11] and in experiment [12] were 7.94 µM (active), 12.6 µM (active) and 79.4 µM (active), respectively.
Turning to `O=c1c(O)c(-c2ccc(O)cc2)oc2cc(O)cc(O)c12`, the Potency result in experiment [1], in experiment [9] and in experiment [12] was “inactive” throughout. In addition, the Potency in [3] and in experiment [5] was 15.8 µM (active) in each case. Further, the call in experiment [14] and in [13] was inactive.
For `CCn1cc(C(=O)O)c(=O)c2ccc(C)nc21`, the Potency result in experiment [1], in experiment [9] and in [12] was “inactive” each time. Also, the compound was called inactive in experiment [15], in experiment [16] and in experiment [13].
On to `CCCNC(=O)NS(=O)(=O)c1ccc(Cl)cc1`, for which the Potency result in experiment [1], in [3], in [4], in experiment [5], in [7] and in [8] was “inactive” each time. Besides, the Potency entry in [9], in experiment [11] and in [12] was “inactive” throughout. Further, the outcome in experiment [2], in experiment [14], in experiment [15], in [16] and in experiment [13] was inactive. In addition, the activation in [18] was -1.93% (inactive) and -16.9% (inactive) and -21.4% (inactive). The Potency in experiment [19] was 0.447 µM (active).
Consider `CCN1CCC[C@H]1CNC(=O)c1cc(S(N)(=O)=O)ccc1OC`, for which the call in experiment [2] was inactive. Besides, the Potency entry in experiment [4], in experiment [7], in [8] and in experiment [11] was “inactive” throughout.
In the case of `CC(=O)O[C@]1(C(C)=O)CC[C@H]2[C@@H]3C=C(Cl)C4=CC(=O)[C@@H]5C[C@@H]5[C@]4(C)[C@H]3CC[C@@]21C`, the Potency entry in experiment [1], in [4] and in [9] was “inactive” in each case. Further, in experiment [13], the outcome was inactive.
